Among all 360,000 compounds or so, about 1,700 (0.47%) were called active. Another 2% or so got no clear call; they are omitted. Calls come from the whole dose curve; as a rule, active = well fitted inhibition curve with a large enough effect; inconclusive = small, poorly fitted or top-dose-only effect; inactive = no such curve, though single readings can be large or run the other way. Shown is part of a subset that was picked to be rich in actives. Entries that show only a call come without a potency.
Potency is the fitted concentration of half-maximal effect.

For the assay, the target named is Bifunctional 3'-5' exonuclease/ATP-dependent helicase WRN (Homo sapiens) (UniProt Q14191). The assay can be described thus: qHTS for Inhibitors of WRN Helicase. Note: nearly all actives have a fitted effect of over 55% in size. Conditions: WRN helicase unwinding, fluorescent forked duplex, kinetic; series mostly up to 114 µM. The source says: Inhibition of DNA repair is proposed as a strategy for combating cancer. Synthetic lethality is an approach that exploits preexisting DNA repair deficiencies in certain tumors to develop inhibitors of DNA repair pathways that compensate for the tumor-associated DNA repair deficiency. Because helicases play critical roles in the DNA damage response and in DNA repair, particularly in actively dividing and replicating cells, characterization of synthetic lethal relationships of DNA helicases may be of value in developing improved anticancer treatment strategies; moreover, small molecules that specifically target a given DNA helicase may be useful for understanding its role in cellular nucleic acid metabolism. The goal of this project is to identify small molecule, non-covalent chemical inhibitors of the Werner syndrome (WS) helicase (WRN), which plays an important role in cell proliferation, the replication stress response, and DNA repair. […] The WRN gene product that is defective in the chromosomal instability disorder has DNA helicase and exonuclease activities and interacts with a number of nuclear proteins to maintain genomic stability. We will employ an optimized high-throughput screening assay that utilizes a fluorescence intensity modulation scheme with a fluorophore and quencher positioned near one another within a duplex deoxyoligonucleotide that contains a single forked structure. After a high-throughput screen of the ~350,000-member Molecular Libraries Small Molecule Repository (MLSMR) collection, followed by data analysis and hit selection, a panel of confirmatory, as well as secondary and ternary, assays will be employed to identify high-confidence WRN inhibitors. Structure-activity relationships will be investigated for the top candidate inhibitor series through medchem expansion. These are the results of the primary screening campaign against the MLSMR. NIH Chemical Genomics Center [NCGC] NIH Molecular Libraries Probe Centers Network [MLPCN] MLPCN Grant: MH096530 Assay Submitter (PI): Robert Brosh, National Institute of Aging
Sequence of Bifunctional 3'-5' exonuclease/ATP-dependent helicase WRN (Homo sapiens) (Q14191 whole entry, looked up): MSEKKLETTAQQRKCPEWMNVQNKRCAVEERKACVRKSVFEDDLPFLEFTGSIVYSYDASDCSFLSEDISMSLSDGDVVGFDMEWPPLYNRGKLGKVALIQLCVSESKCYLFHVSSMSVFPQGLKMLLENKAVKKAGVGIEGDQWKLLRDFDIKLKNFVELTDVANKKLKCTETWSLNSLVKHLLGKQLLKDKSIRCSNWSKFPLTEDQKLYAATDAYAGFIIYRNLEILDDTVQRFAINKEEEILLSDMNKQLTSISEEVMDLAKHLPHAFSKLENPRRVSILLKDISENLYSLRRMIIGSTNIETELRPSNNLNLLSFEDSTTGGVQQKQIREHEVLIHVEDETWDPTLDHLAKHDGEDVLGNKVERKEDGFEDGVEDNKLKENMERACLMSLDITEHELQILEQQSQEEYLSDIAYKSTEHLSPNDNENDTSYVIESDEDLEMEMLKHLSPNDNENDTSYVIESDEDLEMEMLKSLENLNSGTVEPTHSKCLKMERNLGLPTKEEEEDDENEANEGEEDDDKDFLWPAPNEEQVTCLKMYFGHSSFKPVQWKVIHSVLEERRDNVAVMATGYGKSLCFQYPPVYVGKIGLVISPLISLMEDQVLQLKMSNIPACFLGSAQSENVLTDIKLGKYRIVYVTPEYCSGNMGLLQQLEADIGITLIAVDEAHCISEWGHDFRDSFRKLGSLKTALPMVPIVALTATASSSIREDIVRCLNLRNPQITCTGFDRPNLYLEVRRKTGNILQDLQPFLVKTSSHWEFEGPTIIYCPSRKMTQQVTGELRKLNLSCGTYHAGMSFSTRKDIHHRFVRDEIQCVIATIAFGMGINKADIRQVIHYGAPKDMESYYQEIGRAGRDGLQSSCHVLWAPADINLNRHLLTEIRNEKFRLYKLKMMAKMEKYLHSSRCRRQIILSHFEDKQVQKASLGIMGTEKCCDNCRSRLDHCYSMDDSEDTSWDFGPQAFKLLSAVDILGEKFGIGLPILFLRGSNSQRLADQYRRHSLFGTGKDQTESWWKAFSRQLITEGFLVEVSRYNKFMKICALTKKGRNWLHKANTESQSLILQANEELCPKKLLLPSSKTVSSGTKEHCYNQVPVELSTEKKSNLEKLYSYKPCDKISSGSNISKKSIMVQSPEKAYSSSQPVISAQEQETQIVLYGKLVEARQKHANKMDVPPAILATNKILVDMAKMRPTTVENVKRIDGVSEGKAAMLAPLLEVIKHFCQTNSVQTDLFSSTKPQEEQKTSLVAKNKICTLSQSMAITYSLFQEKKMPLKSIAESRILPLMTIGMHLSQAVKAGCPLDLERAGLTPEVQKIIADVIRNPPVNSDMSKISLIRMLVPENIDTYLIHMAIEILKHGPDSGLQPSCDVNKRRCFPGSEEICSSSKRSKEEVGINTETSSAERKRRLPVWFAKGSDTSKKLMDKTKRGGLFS
Three muL of reagents (buffer in columns 3 and 4 as negative controls; WRN at 20 nM final concentration in columns 1 and 2 as positive controls; columns 5-48 as test reactions) will be dispensed into a 1536-well Greiner black plate via solenoid-valve based nanoliter dispensers. Compounds (23 nL each in columns 5-48) and control (23 nL each in column 2 as dose-response) will be transferred via a Kalypsys pintool equipped with a 1536-pin array. Plates will be incubated for 15 min at room temperature, and then 1 µL of substrate (100 nM forked duplex oligonucleotide and 2 mM ATP final concentrations) will be added to start reaction, and plate will be transferred into a ViewLux high-throughput CCD imager where reaction progress is measured in kinetic mode using standard red-fluorescence optics (excitation filter 525 nm, emission filter 598 nm).
In general terms: qHTS replaces the single test concentration by a dilution series.
Consider `CC[C@]12c3[nH]c4ccc(OC)cc4c3CCN1C(=O)C(CC(=O)NCCN1CCOCC1)C[C@@H]2C(=O)N1CCN(C(=O)C2CC2)CC1` (stereo not given in full), for which the Potency result was “inactive”.
The same measure for `O=C(c1cccnc1)N(c1cc2sc(=O)oc2c2ccccc12)S(=O)(=O)c1ccccc1`: 20 µM (active); for `Cc1cc(Cl)ccc1C(=O)C1CCCN(C(=O)c2nonc2C)C1` (stereo not given): “inactive”; for `CCN(CC)CC(=O)Nc1sc2c(c1C(=O)c1ccccc1C)CCC2`: “inactive”.
With `Cc1nnc(SCC(=O)Nc2ncc3c(n2)CC(C)(C)CC3=O)s1` the entry was “inactive”.
For `O=C(O)CSc1ccc(S(=O)(=O)N2CCCC2)cn1`, the Potency entry was “inactive”.
On to `FC(F)(F)C1CCCN(c2nsc3ccccc23)C1` (stereo not given), for which the Potency was 22.4 µM (active).
The same measure for `COC(=O)[C@@]12C[C@@H](CC(=O)NCCCCc3ccccc3)C(=O)N(Cc3ccccc3)C1=CCC(C)(C)C2`: “inactive”.
For `O=C1c2cccc3cccc(c23)C(=O)N1CCCCCc1n[nH]c(=S)o1`, the Potency is 100 µM (active).
For the compound `COc1ccc(NCc2nnc(SCc3ccccc3)n2-c2ccc(OC)cc2)cc1`, the Potency entry was “inactive”.
The same measure for `C[C@H]1CN([C@@H](C)CO)C(=O)c2cc(-c3ccccc3F)cnc2O[C@H]1CN(C)C(=O)C1CCOCC1`: “inactive”; for `Cc1cc(=O)oc2cc(OC(C)C(=O)NCCc3ccc(S(N)(=O)=O)cc3)ccc12` (stereo not given): “inactive”; for `C#CCOCCOCCOCCNc1nc(N2CCN(C(=O)[C@H](CCC(=O)O)n3cc(C(N)CO)nn3)CC2)nc(N2CCN(C(=O)[C@H](Cc3ccc(O)cc3)n3cc(C(N)[C@H](C)CC)nn3)CC2)n1` (stereo not given in full): “inactive”.
The same measure for `CCCCN1C(=O)/C(=C(/C#N)C(N)=O)c2ccccc21`: “inactive”; for `COC(=O)CCCCC1=CCC2C(=O)C=C(O)C2C1` (stereo not given): 50.1 µM (active); for `Nc1[nH]c(=S)nc2nc(-c3ccccc3)c(-c3ccccc3)nc12`: “inactive”.
As to `COC(=O)c1ccc(NCc2cc(O)ccc2O)cc1`, the Potency is 79.4 µM (active).
As to `CC(C)NC(=S)Nc1cccc2cnccc12`, the Potency entry was “inactive”.
As to `CCCCC(NS(=O)(=O)c1ccc(C)cc1)C(=O)Oc1ccc2c3c(c(=O)oc2c1)CCC3` (stereo not given), the Potency result was “inactive”.
On to `COc1ccc(C(C)=O)cc1COC(=O)Cn1cnc2ccccc2c1=O`, for which the Potency result was “inactive”.
With `CSc1nc(-c2ccco2)nn1C(=O)c1ccccc1Cl` the entry was “inactive”; with `C#CCOCCOCCOCCNc1nc(N2CCN(C(=O)CCCCCCCCCCNC(=O)[C@H](CCCCN)n3cc(C)nn3)CC2)nc(N2CCN(C(=O)CCCCCCCCCCNC(=O)[C@H](CO)n3cc(CCCSC)nn3)CC2)n1`, 50.1 µM (active); with `O=C(C1CCN(CC2CCCCC2)CC1)N1CCCC1`, “inactive”.
As to `CN(C(=O)COC(=O)c1cc(-c2ccco2)nc2ccccc12)C1CCS(=O)(=O)C1` (stereo not given), the Potency is 31.6 µM (active).
The same measure for `C[C@@H]1CN([C@H](C)CO)C(=O)CCCn2cc(nn2)CO[C@H]1CN(C)S(=O)(=O)c1ccc(Oc2ccccc2)nc1`: “inactive”; for `O=C(CCCN1C(=O)c2cccc3cccc(c23)C1=O)N1CCN(Cc2ccc3c(c2)OCO3)CC1`: “inactive”; for `CCN(CC)CCNCC(=O)Nc1ccc(Oc2ccccc2)cc1`: “inactive”.
`Cc1cccc(C)c1-n1nnnc1C1(C)CCC(=O)N1CCOc1ccccc1` (stereo not given): the Potency result is “inactive”.
With `CN(CC1CCCO1)S(=O)(=O)c1ccc(C(=O)Nc2ccc([N+](=O)[O-])cc2)cc1` (stereo not given) the entry was “inactive”; with `CC(=O)Nc1ccc(Nc2c3ccccc3nc3ccccc23)cc1`, 25.1 µM (active).
The same measure for `CCC(CC)NC(=O)CSc1nnc(-c2c[nH]c3ccccc23)o1`: “inactive”; for `Cc1ccc(NC(=O)OCCNC(=O)c2ccncc2)cc1`: “inactive”; for `C/C(CC(O)(/C=N/O)c1ccccc1)=N\O` (stereo not given): “inactive”.
With `COc1ccc(C(C[N+](=O)[O-])n2nc(C)cc2C)cc1` (stereo not given) the figure was 39.8 µM (active).
On to `COc1ccc(NC(=O)C(c2ccncc2)n2c(=O)c(-c3cc4ccccc4[nH]3)nc3ccccc32)cc1` (stereo not given), for which the Potency result was “inactive”.
For the compound `O=C(O)C1C2C=CC(C2)C1C(=O)N1CCN(CCO)CC1` (stereo not given), the Potency result is “inactive”.
With `COc1cc(OC)cc(C2=Cc3ccccc3C(CC(=O)c3ccco3)N2c2ccc(-c3cnc(OC)nc3)cc2)c1` (stereo not given) the entry was “inactive”.
The same measure for `COc1cccc(/C=N/NC(=O)C(=O)N2CCCC2)c1`: “inactive”; for `O=C(CN1C(=O)c2cccc3cccc(c23)C1=O)N1CCCCC1`: “inactive”.
The same measure for `C=CS(=O)c1sc(Cl)c(N2CCOCC2)c1[N+](=O)[O-]` (stereo not given): 31.6 µM (active); for `Cc1ccc(C(=O)NNC(=O)OC(C)(C)C)c(Cl)c1`: “inactive”; for `CCOCCC(=O)Nc1ccc2c(c1)c(=O)n(C)n2-c1ccc2ccccc2c1`: “inactive”.
As for `Cn1cnnc1SCC(=O)Nc1ccc(N2CCOCC2)cc1`, the Potency entry was “inactive”.
For the compound `CCOP1(=O)C=C(C(C)(C)C)OC1c1ccc(F)cc1` (stereo not given), the Potency entry was “inactive”.
The same measure for `CCc1ccc(N(CC(=O)NCc2cccnc2)S(=O)(=O)c2ccccc2)cc1`: “inactive”; for `c1ccc(Cc2c(-c3ccco3)nc3c4ccccc4ccn23)cc1`: “inactive”; for `CCCCCCCNc1nc(Cl)nc(NCCO)n1`: “inactive”.
On to `CCCCN(CC)CCNC(=O)c1[nH]c(C)c(C(C)=O)c1C`, for which the Potency entry is “inactive”.
In the case of `CCC(=O)Nc1c(C)n[nH]c1C`, the Potency result was “inactive”.
The same measure for `O=C(CC[C@H]1O[C@@H](n2ccc(=O)[nH]c2=O)[C@H](O)[C@@H]1O)N[C@H](Cc1ccccc1)C(=O)NCCCN1CCCC1=O`: “inactive”.
